# In the library only some 4.8% were active in any assay of this set; here they are far more common.
# D3 ag = agonists of human D3 dopamine receptor | P35462 | D3R DiscoveRx beta-arrestin cells, luminescence, 90 min | max activation, % | actives 0.58% (n = 410,000) | AID 652048; in the data active = max activation above about 30%
# Target sequence (P35462 whole entry, looked up): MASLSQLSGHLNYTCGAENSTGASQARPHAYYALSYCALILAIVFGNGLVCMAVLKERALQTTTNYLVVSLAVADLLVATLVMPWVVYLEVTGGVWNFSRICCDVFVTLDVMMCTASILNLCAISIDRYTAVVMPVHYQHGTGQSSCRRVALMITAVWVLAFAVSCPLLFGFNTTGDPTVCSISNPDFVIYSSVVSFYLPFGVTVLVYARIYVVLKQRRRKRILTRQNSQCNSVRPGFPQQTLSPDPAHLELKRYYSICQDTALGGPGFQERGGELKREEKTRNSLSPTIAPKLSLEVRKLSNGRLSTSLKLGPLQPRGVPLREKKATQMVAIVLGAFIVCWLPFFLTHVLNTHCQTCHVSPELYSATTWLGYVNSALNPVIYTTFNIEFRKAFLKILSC
#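 Cells at 1500/well, incubated overnight, then treated with pinned compounds (dopamine as control) for 90 min at 37 degrees C. DiscoveRx reagent added for 30 - 60 minutes at room temperature; luminescence read.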
# D3 antag = D3 dopamine receptor (human) antagonism; D3R cells, DiscoveRx beta-arrestin luminescence, antagonist mode; stronger effect = lower value; actives 2.5% (n = 360,000); max response, negative = inhibition, %; P35462; in the data active = max response below about -50%; inconclusive = no clear call, values can overlap the other calls
#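 Cells plated overnight at 1500 cells/well, then exposed to library compounds with dopamine controls for 90 minutes at 37 degrees C. DiscoveRx reagent added for 30–60 minutes at room temperature; luminescence read, quantitative HTS format.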
# ATXN2 expr inh = inhibitors of ATXN2 expression; HEK-293 ATXN2-luciferase reporter, luminescence, 24 h; Potency, µM (doses to about 57 µM), usual class: inhibitors; actives 0.72% (n = 360,000); also: nearly all actives have a fitted effect of over 55% in size
#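 qHTS (up to 57 uM final) was run with 24 h compound exposure of reporter cells at 37 °C. Each well was multiplexed: SteadyGlo luminescence measured ATXN2-luciferase expression after a fluorogenic Gly-Phe-AFC viability readout (25 uM final).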
# ATXN viability = cell viability loss in ATXN counter-screen | S2 cells (HEK-293 line with an ATXN2-luciferase reporter) viability, CellTiter-Fluor protease fluorescence, 24 h | actives 0.49% (n = 400,000) | Potency, µM (titrated, usually from 56.7 µM), most hits filed as cytotoxic; also: nearly all actives have a fitted effect of over 40% in size
# HepG2 tox = counter-screen for TGF-b inhibitors: cytotoxicity in HepG2 cells; HepG2 CAGA-GFP viability, ATP luminescence, 18 h; Potency, µM (titrated, usually from 46.1 µM), most hits filed as cytotoxic; actives 0.76% (n = 410,000)
#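 HepG2 CAGA-GFP cells (1000/well, DMEM with 1% FBS) received compound, then TGF-beta at 500 pg/mL final, and were incubated 18 hours at 37 degrees C. Viability was read by CellTiter-Glo luminescence. Media-only wells were set as complete cell-killing and DMSO as no toxicity.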
# TGFb inhibitor = blocks TGF-b signaling. AID 588855. actives 1.2% (n = 410,000). HepG2 CAGA-GFP TGF-b/SMAD3 reporter, GFP fluorescence, 18 h; TGF-beta stimulated, 500 pg/mL final. Potency, µM (titrated, usually from 46.1 µM), hits mostly inhibitors; also: nearly all actives have a fitted effect of over 65% in size
#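 HEPG2 CAGA-GFP cells (1000/well, DMEM with 1% FBS) were pre-incubated 2 h at 37 degrees C, given compound by pin tool, then stimulated with TGF-beta at 500 pg/mL final for 18 h before per-cell GFP fluorescence imaging.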
# A number is an active result; – = inactive; ? = inconclusive; · = no result given; [ ] = remark or other dose. Unless noted, calls follow the shape of the dose curve; as a rule, active = well fitted curve in the direction sought with a large enough effect; inconclusive = small, poorly fitted or top-dose-only effect, or another doubt; inactive = no such curve, though single readings can be large; an effect the other way counts as inactive or inconclusive.
SMILES,D3 ag,D3 antag,ATXN2 expr inh,ATXN viability,HepG2 tox,TGFb inhibitor
O=C1/C(=C/c2ccccc2O)SC(=S)N1Cc1cccnc1,–,?,28µM,16µM,–,?
COc1ccc(CC(=O)N(CCC2=CCCCC2)c2c(N)n(Cc3ccccc3)c(=O)[nH]c2=O)cc1OC,–,–,–,–,–,–
CC(=O)Nc1ccc(OCC(O)CN2CCN(c3ccc(Cl)cc3)CC2)cc1 (configuration not stated),–,-72.0,–,–,–,–
O=[N+]([O-])c1ccc(O)c(NC(=S)Nc2ccccc2)c1,–,-77.7,–,–,–,–
CC(=O)NCC(=O)N1[C@H]2CC[C@H]1c1cc(Nc3ncc(C(F)(F)F)c(NC4CCC4)n3)ccc12,·,·,4.9µM,·,·,·
COc1cc(F)cc(C2=CC(=O)C[C@H](c3ccc(F)cc3)C2)c1,–,-79,–,–,–,–
Cc1cc(C)n(-c2nc(NCCCN(C)C)c3c4c(sc3n2)CCCC4)n1,–,–,22µM,·,–,?
CCc1ccc(NC(=O)Cn2c(=O)n(CCCCC(=O)NCCc3ccccc3)c(=O)c3ccccc32)cc1,–,·,–,–,–,–
COc1cccc(/C=C2\SC(=S)N(CCC(=O)NNC(=O)c3ccccc3OC)C2=O)c1,–,–,–,·,–,–
Cc1cccc(NC(=O)CCCn2c(=S)[nH]c3ccccc3c2=O)c1,46.6,–,–,–,–,–
CCN(CCc1ccccc1)c1ccc2c(c1)C1CC2CCN1C(=O)OCc1ccccc1 (configuration not stated),–,–,–,–,–,–
CC(=O)c1ccc(N2CCN(CC(O)COC(c3ccccc3)c3ccccc3C)CC2)cc1 (configuration not stated),–,–,–,–,–,?
CC(C)C[C@H]1CNC(=O)C(=O)N1CC1CCN(CCC(C)(C)C)CC1,–,–,–,–,–,–
O=C(O)c1ccc(S(=O)(=O)NC2CCCCC2)cc1,–,-59,–,–,–,–
CC(C)(C)c1ccc2oc(=O)cc(-c3cccc(-c4ccc(C(F)(F)F)cc4)c3)c2c1,–,–,–,–,–,?
S=C(NCc1ccccc1)N1CCN(Cc2ccc3c(c2)OCO3)CC1,–,–,–[11.3 µM],–,–,–
COc1cc(/C=C2\CC(C(C)(C)C)C/C(=C\c3cc(OC)c(OC)c(OC)c3)C2=O)cc(OC)c1OC (configuration not stated),–,–,?,?,–,11.2µM
COCCN1CSC(=S)N(Cc2ccco2)C1,–,–,–,–,–,–
COc1ccccc1N1CCN(C(=O)NCc2ccc(Cl)cc2)CC1,–,–,–,–,–,–
Cc1ccc(Cl)cc1N1CCN(C(=O)c2c(C)oc3ncnc(N4CCCCC4)c23)CC1,–,·,28µM,?,–,?
Cc1onc(-c2ccccc2)c1C(=O)Nc1sc2c(c1C#N)CCC(C)C2 (configuration not stated),32.1,–,–,–,–,?
O=C(Nc1ccc(NC(=O)c2ccco2)cc1)c1ccc2c(c1)OCCO2,–,–,15.8µM,?,–,–
CCNC(=O)C1(C)CCCN(Cc2csc(-c3ccc(Cl)cc3)n2)C1 (configuration not stated),–,–,–,–,–,–
C/C=C(\C)C(=O)OC1[C@H](OC(C)=O)C2(CO)C(CC1(C)C)C1=CCC3C4(C)CCC(O[C@@H]5O[C@H](C(=O)O)[C@@H](O[C@@H]6O[C@H](CO)[C@@H](O)[C@H](O)[C@H]6O)[C@H](O)[C@H]5O[C@H]5O[C@H](CO)[C@@H](O)[C@H](O)[C@H]5O)[C@](C)(CO)C4CCC3(C)[C@]1(C)C[C@H]2O (some centres not stated),–,-120.7,8.91µM,14.1µM,–,4.47µM
C[C@@H]1[C@H](C)CC[C@]2(C(=O)O)CC[C@]3(C)C(=CC[C@@H]4[C@@]5(C)C[C@@H](O)[C@H](O)[C@@](C)(CO)[C@H]5CC[C@]43C)[C@@H]12,·,·,–,·,·,·
SMILES,D3 ag,D3 antag,ATXN2 expr inh,ATXN viability,HepG2 tox,TGFb inhibitor
CC(C)Cn1c(CCCNC(=O)c2ccc(F)cc2)nc2ccccc21,–,–,–,–,–,–
CCc1ccc(S(=O)(=O)ON2C(=O)c3ccccc3C2=O)cc1,–,–,30µM,·,–,?
CNC(=O)COC(=O)c1ccccc1C(=O)c1ccc(Cl)c([N+](=O)[O-])c1,–,-61.1,·,10µM,–,–
COc1ccc(C(=O)N/N=C/c2ccc(OC(=O)c3ccccc3)cc2)cc1,–,–,–,–,–,–
COc1ccc(N/C(=N\c2nc(C)cc(C)n2)NC(C)=O)cc1OC,–,–,–,–,–,–
CN1CCC(=O)N(C(CSc2ccc(Br)cc2)c2ccccc2)CC1 (configuration not stated),·,·,·,·,–,–
COc1ccc(CCNC(=O)CCc2c(C)nc3cc(-c4ccccc4OC)nn3c2C)c(OC)c1,–,·,?,?,–,?
CCOc1cccc(CN2CCC(n3cc(C(=O)N4CCCCC4)nn3)CC2)c1O,·,·,·,–,·,·
Cc1cccc(C)c1NS(=O)(=O)c1ccc(NC(=O)c2ccc(Cl)c([N+](=O)[O-])c2)cc1,–,-78.1,·,25.1µM,17.8µM,?
COc1ccc(-c2cc(C(F)(F)F)nc(S(C)(=O)=O)n2)cc1,–,-75,?,18µM,–,3.5µM
O=C1c2ccccc2S(=O)(=O)N1Cc1nc2ccccc2s1,–,–,4µM,–,–,–
Cc1ccc(CNC(=O)C2CCN(C(=O)c3cnn(-c4ccccc4)c3-n3cccc3)CC2)cc1,–,·,·,·,–,·
CCc1nc(N2CCN(C(=O)c3ccco3)CC2)c2c3c(sc2n1)CCCC3,–,–,–,?,–,–
